# Test results from PubChem BioAssay.
# Entries with a potency or affinity are not part of this list. Records with an inconclusive call do not appear. Active and inactive are the calls of the source.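 Rule for the calls: active = falling signal with fitted half-maximal potency no higher than twice the top valid tested dose; inconclusive = poor fit quality, or flat fit spanning -70% to -30%; inactive = potency over limit, rising signal, or flat fit inside 30%.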
# Assay: fungal growth arrest, C. neoformans – Alamar Blue, cherry-picks, dose response (AID 686998)
# Details: Cryptococcus neoformans growth, 24 h; series mostly up to 35 µM
row,Structure (SMILES),outcome
1,COc1ccccc1CNC(=O)COc1ccc2c(c1)CCC2,inactive
2,COCC(=O)N1[C@H](C#N)[C@H](c2ccc(C#Cc3ccccc3F)cc2)[C@H]1CO,inactive
3,Cc1ccc(NC(=O)[C@H](C)NC(=O)C2CCN(C(=O)[C@@H](N)CC(C)C)CC2)cc1,inactive
4,C[C@H](O)C#Cc1cnc2c(c1)C(=O)N([C@@H](C)CO)C[C@@H](C)[C@@H](CN(C)C(=O)Cc1ccncc1)O2,inactive
5,CCC(=O)N1[C@@H]2c3cccc(=O)n3C[C@H]1[C@H](CO)[C@H]2C(=O)NCc1ccccc1,inactive
6,Cc1cccc(C)c1NC(=O)C(C)N1CCCCC1 (stereo not given),inactive
7,C[C@H]1CN([C@@H](C)CO)C(=O)CCCn2nncc2CO[C@@H]1CN(C)Cc1cccc(C(F)(F)F)c1,inactive
8,C[C@H](CO)N1C[C@H](C)[C@H](CN(C)C(=O)NC2CCCCC2)OCCCC[C@H](C)Oc2ccc(NC(=O)C3CCCCC3)cc2C1=O,inactive
9,COc1ccc(-c2cnc3c(c2)C(=O)N([C@H](C)CO)C[C@H](C)[C@H](CN(C)Cc2ccc(F)cc2)O3)cc1,inactive
10,O=C([C@H]1[C@H](CO)[C@H]2Cn3c(cccc3=O)[C@H]2N1CCC(F)(F)F)N1CCCCC1,inactive
11,C[C@H](CO)N1C[C@H](C)[C@H](CN(C)C(=O)Nc2cccc(F)c2)Oc2ncc(C#CCN(C)C)cc2C1=O,inactive
12,CN1[C@H](C(=O)N2CCc3ccccc3C2)[C@@H](CO)[C@@H]2Cn3c(ccc(-c4cccnc4)c3=O)[C@@H]21,inactive
13,CC(=O)N1[C@@H](CO)[C@H](c2ccc(-c3ccccc3)cc2)[C@@H]1CNC(=O)C1CC1,inactive
14,C[C@@H]1CCCCO[C@@H](CN(C)Cc2ccncc2)[C@@H](C)CN([C@H](C)CO)C(=O)c2cc(NC(=O)c3ccncc3)ccc2O1,inactive
15,CC(=O)N1CCN(c2ccc(NC(=S)NC(=O)c3ccc(C)c([N+](=O)[O-])c3)cc2)CC1,inactive
16,C[C@H](O)C#Cc1ccc([C@H]2[C@H](CO)N3CCCCN(CC4CCOCC4)C[C@@H]23)cc1,inactive
17,C[C@@H]1CN([C@@H](C)CO)C(=O)c2cc(NS(=O)(=O)c3ccc(F)cc3)ccc2O[C@@H](C)CCCCO[C@@H]1CN(C)Cc1ccc2c(c1)OCO2,inactive
18,C[C@H](CO)N1C[C@H](C)[C@@H](CN(C)C(=O)Nc2cccc3ccccc23)Oc2c(cccc2N(C)C)C1=O,inactive
19,CO[C@H]1CN(C)C(=O)c2cc(NC(=O)c3ccccc3F)ccc2OC[C@H](C)N(CC2CCOCC2)C[C@H]1C,inactive
20,CCCC#Cc1ccc2c(c1)O[C@@H](CN(C)C)[C@@H](C)CN([C@@H](C)CO)S2(=O)=O,inactive

row,Structure (SMILES),outcome
1,CC(C)NC(=O)Nc1ccc2c(c1)CC(=O)N([C@H](C)CO)C[C@@H](C)[C@H](CN(C)Cc1ccc3c(c1)OCO3)O2,inactive
2,Cc1ccc(S(=O)(=O)N2C[C@@H](O)COC[C@H]3O[C@H](CC(=O)NCc4ccc5c(c4)OCO5)CC[C@@H]32)cc1,inactive
3,C[C@H]1CCCCO[C@H](CN(C)S(=O)(=O)c2ccc(Cl)cc2)[C@@H](C)CN([C@@H](C)CO)C(=O)c2cc(NS(=O)(=O)c3cccs3)ccc2O1,inactive
4,Cc1cccc(C)c1NC(=O)CN1CCN(C(=O)CNC(=O)c2ccc(N3CCCC3=O)cc2)CC1,inactive
5,C[C@H](CO)N1C[C@H](C)[C@@H](CN(C)Cc2ccncc2)OCCCC[C@H](C)Oc2ccc(NC(=O)NC3CCCCC3)cc2C1=O,inactive
6,CCNC(=O)COc1cccc(C(=O)NCc2ccccc2)c1,inactive
7,O=C(CSc1ncnc2c1cnn2-c1ccccc1)NC1CCS(=O)(=O)C1 (stereo not given),inactive
8,C[C@H]1CN([C@@H](C)CO)C(=O)Cc2cc(NC(=O)Nc3ccccc3)ccc2O[C@H]1CN(C)C(=O)Nc1ccc2c(c1)OCO2,inactive
9,CC(C)NC(=O)NCC[C@@H]1CC[C@@H](NC(=O)CN(C)C)[C@@H](CO)O1,inactive
10,CCC(C)(C(=O)NC1CCCC1)N(C(C)=O)c1ccc(C)cc1 (stereo not given),inactive
11,CC1(C(=O)Nc2ccc3ccccc3c2)CCC(=O)N1C1CC1 (stereo not given),inactive
12,Cc1noc(C)c1S(=O)(=O)Nc1ccc2c(c1)C(=O)N([C@H](C)CO)C[C@H](C)[C@H](CN(C)Cc1ccncc1)O2,inactive
13,Cc1noc(C)c1NC(=O)Nc1cccc2c1O[C@@H](CN(C)S(=O)(=O)c1cn(C)cn1)[C@@H](C)CN([C@@H](C)CO)C2=O,inactive
14,CO[C@@H]1CN(C)C(=O)c2cc(NC(=O)C3CC3)ccc2OC[C@H](C)N(C(=O)c2ccncc2)C[C@H]1C,inactive
15,CC(C)c1ccc(S(=O)(=O)N2CCN(CC(=O)Nc3ccc4c(c3)OCO4)CC2)cc1,inactive
16,COc1ccc(S(=O)(=O)N[C@@H]2C=C[C@@H](CC(=O)N3CCC(Cc4ccccc4)CC3)O[C@H]2CO)cc1,inactive
17,COc1cccc(S(=O)(=O)N2C[C@@H](O)COC[C@@H]3O[C@H](CC(=O)N4CCN(C)CC4)CC[C@H]32)c1,inactive
18,CO[C@@H]1CN(C)C(=O)c2ccc(NC(=O)Nc3ccccc3)cc2OC[C@H](C)N(C(C)=O)C[C@H]1C,inactive
19,CC(=O)NC[C@@H]1[C@@H](c2ccc(C3=CCCC3)cc2)[C@@H](CO)N1C(=O)NC(C)C,inactive
20,O=C(NC1CCCCC1)N[C@@H]1CC[C@@H](CCNS(=O)(=O)c2ccc(Cl)cc2)O[C@H]1CO,inactive
